Source: PubChem
CCT chaperon mod: modulators of cytosolic chaperonin (CCT/TRiC) activity; activity change, % (concentration not given with the values), hits read low; AID 651819; actives 0.3% (n = 360,000); purified chaperonin ATPase assay, HTRF ADP detection, 30 min; in the data active = activity change below about -30%
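TRiC at 40 or 20 nM final (batch-dependent) in 30 mM Tris pH 7.4, 100 mM KCl, 5 mM MgCl2, 1 mM DTT, with compound at single 76 uM and 10 uM ATP, 30 min at 37 deg C. ADP detected by HTRF Transcreener, 665/615 ratio.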
G9a inh: blocks human histone lysine methyltransferase G9a | Potency, µM (titrated, usually from 102 µM), usual class: inhibitors | G9a H3K9 monomethylation, AlphaScreen, 2 h | actives 8.8% (n = 350,000) | Q96KQ7 | AID 504332; note: nearly all actives have a fitted effect of over 75% in size
Target sequence (Q96KQ7 913-1193 limits assumed): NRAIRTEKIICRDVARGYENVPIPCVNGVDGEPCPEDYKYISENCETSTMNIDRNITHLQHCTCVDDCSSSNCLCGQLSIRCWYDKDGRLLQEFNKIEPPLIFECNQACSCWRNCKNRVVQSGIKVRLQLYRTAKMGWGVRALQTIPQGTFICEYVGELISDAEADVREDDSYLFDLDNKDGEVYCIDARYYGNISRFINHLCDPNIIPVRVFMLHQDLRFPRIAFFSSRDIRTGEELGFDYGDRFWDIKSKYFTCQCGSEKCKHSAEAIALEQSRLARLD
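Enzyme 20 nM + cpd, 15 min RT; add b-H3K9 pep 500 nM / SAM 20 uM; 2 h RT; anti-H3K9me1 Ab 0.5 ug/mL + SA donor / anti-rabbit acceptor beads 20 ug/mL each, 10 min; AlphaScreen read.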
PLK1 PBD inh: inhibitors of human PLK1 polo-box domain binding; Plk1 PBD binding of FITC phosphopeptide, fluorescence polarization; P53350; actives 2.8% (n = 360,000); Potency, µM, hits mostly inhibitors; note: series mostly up to about 57 µM; nearly all actives have a fitted effect of over 65% in size
MmCpn inh: blocks the Methanococcus maripaludis chaperonin Mm-Cpn; actives 0.031% (n = 330,000); purified Mm-Cpn ATPase, ADP Transcreener TR-FRET; AID 504842; Potency, µM (top dose mostly 76.9 µM), most hits filed as inhibitors; note: nearly all actives have a fitted effect of over 80% in size
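ATPase turnover read by TR-FRET ADP competition (Eu cryptate antibody/ADP-d2, 665/590 nm): 10uM ATP final, 25nM Mm-CPN final, 30 min 37degC after 10-min compound preincubation, pH 7.4 Tris/KCl/MgCl2/DTT buffer.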
VDR inhibitor: inhibitors of human vitamin D receptor. AID 504847. actives 0.93% (n = 400,000). Potency, µM, actives largely listed as inhibitors. VDR-SRC2-3 peptide fluorescence polarization, 2 h
Target sequence (P11473 whole entry, looked up): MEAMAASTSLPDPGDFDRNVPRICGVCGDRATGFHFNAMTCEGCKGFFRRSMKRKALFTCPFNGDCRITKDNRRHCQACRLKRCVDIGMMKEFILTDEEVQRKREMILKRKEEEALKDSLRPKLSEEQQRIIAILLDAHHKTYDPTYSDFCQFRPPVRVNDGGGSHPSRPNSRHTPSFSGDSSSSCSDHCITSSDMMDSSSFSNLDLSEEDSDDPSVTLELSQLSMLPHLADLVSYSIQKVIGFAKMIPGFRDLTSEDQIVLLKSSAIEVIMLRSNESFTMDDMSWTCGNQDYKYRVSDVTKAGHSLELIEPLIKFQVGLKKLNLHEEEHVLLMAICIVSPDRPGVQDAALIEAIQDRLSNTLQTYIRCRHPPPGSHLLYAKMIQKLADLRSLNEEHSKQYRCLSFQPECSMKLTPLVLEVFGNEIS
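FP read-out; VDR + SRC2-3 coactivator peptide; 23 nl compound by pintool; 2 h RT incubation; reagents held at 4 deg C, protected from light.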
Sfp PPTase inh: blocks B. subtilis Sfp PPTase activity; Q9F4F7; Biochemical Sfp PPTase activity, qHTS; Potency, µM, usual class: inhibitors; actives 3.5% (n = 310,000); AID 1490;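 note: the enzyme is Sfp with the accession as filed and its product quenches rhodamine fluorescence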
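Reaction rates are the 30-min fluorescence difference (ex 525, em 598 nm) in wells containing 15 nM Sfp, 5 uM rhodamine-CoA and 12.5 uM BHQ-2-YbbR at pH 7.6 with 10 mM MgCl2.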
Hits are given with their value; n = inactive; u = inconclusive; x = no result shown; ! = a repeat was not active; [ ] = another dose, or the depositor's remark. Hits are enriched below; roughly 10% of the tested compounds scored in any of these assays. Unless noted, calls come from the whole dose curve; as a rule, active = well fitted curve in the direction sought with a large enough effect; inconclusive = small, poorly fitted or top-dose-only effect, or another doubt; inactive = no such curve, though single readings can be large; an effect the other way counts as inactive or inconclusive.

SMILES	CCT chaperon mod	G9a inh	PLK1 PBD inh	MmCpn inh	VDR inhibitor	Sfp PPTase inh
Cc1ccc(Cl)cc1NC(=O)N1CCc2cc(S(=O)(=O)N3CCC(C)CC3)ccc21	x	n	x	x	n	x
O=C(c1ccc([N+](=O)[O-])cc1)N1CCN(Cc2ccccc2[N+](=O)[O-])CC1	n	x	n	n	n	50µM
N#C/C(=C\c1ccc(-c2ccc([N+](=O)[O-])cc2Br)o1)C(=O)N1CCN(c2ccccc2)CC1	n	4µM	n	n	n	n
CCOC(=O)n1c2ccccc2c(=O)n1CCO	-33.0	x	n	x	x	x
CCOC(=O)c1c(C)c(-c2ccccc2)n(CC(=O)Nc2cccc(C)c2C)c1C	x	n	x	x	n	x
Cc1ccc(N(CCC#N)C(=O)COC(=O)C2=COCCO2)cc1	n	40µM	n	n	n	x
Cc1ccc(C(C)C)c(OCc2ccc(-c3nnco3)cc2)c1	n	n[12.7 µM]	n	n	n	50µM
Cc1ccc(S(=O)(=O)c2nc(Nc3ccccc3)sc2Cl)cc1	n	u	29.9µM	n	n	n
Cc1nc(SCC(=O)N(CC(C)C)C2CCS(=O)(=O)C2)c(C#N)c(C)c1C (stereo not drawn)	n	50µM	n	u	n	x
COc1cccc(/C=C2/C(=O)NN(c3ccc(F)cc3)C2=O)c1	n	44.7µM	5.32µM	n	44.7µM	u
O=c1/c(=C/c2ccco2)sc2nc(-c3ccccc3Br)nn12	n	22µM	u	n	n	n
COC(=O)c1ccc(CSc2nc3ccccc3s2)o1	n	n	n	n	n	n
Oc1ccccc1-c1n[nH]c(=S)n1Cc1ccco1	n	u	n	n	n	n
COC(=O)c1ccc(OCC2c3cc(OC)c(OC)cc3CCN2C(=O)Cc2ccc(OC)c(OC)c2)cc1 (stereo not drawn)	x	n	x	x	n	x
C#CCOCCOCCOCCNc1nc(N2CCN(C(=O)[C@H](C)n3cc(CCCN=C(N)N)nn3)CC2)nc(N2CCN(C(=O)[C@H](Cc3ccc(O)cc3)n3cc(CCO)nn3)CC2)n1	x	32µM	x	n	x	n
O=C(C1=C(O)C(=O)N(CC2CCCO2)C1c1cccnc1)c1ccco1 (stereo not drawn)	n	40µM	n	n	n	n
CCC1(c2ccccc2)NC(=O)N(CC(=O)Nc2cccc(S(=O)(=O)N3CCCCC3)c2)C1=O (stereo not drawn)	n	44.7µM	n	n	n	x
COc1ccc2c(c1)c1c(c(=O)n(-c3ccccc3C)c(=O)n1CC(=O)NCc1ccc(C)cc1)n2C	x	n	x	x	n	x
Cc1cccc(NC(=O)CN(C)C(=O)c2ccc(N3CCCCCC3)c([N+](=O)[O-])c2)c1C	n	x	n	n	n	x
CC(=O)Nc1cccc(-c2cc(C)c3cc4c(cc3n2)OCO4)c1	n	50.1µM	n	n	n	n
Cc1cccc(C)c1OCc1cc(=O)n2c(-c3ccccc3)csc2n1	x	n	x	x	n	x
Cn1c(-c2ccc3c(c2)OCO3)cnc1NC(=O)CCC(=O)NCCc1ccccc1	n	n	n	n	n	n
O=C1CCN(CCc2ccccc2)CCN1C(CSc1ccc(Br)cc1)c1ccccc1 (stereo not drawn)	x	x	x	x	n	n
COc1ccc(-c2nc(C#N)c(N3CCCCCC3)o2)cc1	n	u	n	n	n	u
Cc1ccc(-c2cc(C(=O)N/N=C/c3ccc([N+](=O)[O-])o3)c3ccccc3n2)o1	n	45µM	u	n	n	u
SMILES	CCT chaperon mod	G9a inh	PLK1 PBD inh	MmCpn inh	VDR inhibitor	Sfp PPTase inh
Cc1ccccc1-n1c(SCC(=O)c2ccccc2)nnc1-c1ccc(F)cc1	x	n	x	x	n	x
Cc1cc(C)c2c(N)c(C(=O)c3ccc(Br)cc3)oc2n1	n	35.5µM	n	n	n	n
Cc1cccnc1NC(=S)NCc1ccco1	n	2.5µM	n	n	n	16µM
Cc1cccc(NC2=NC(C)(C)N=C(N)N2)c1C	n	n	n	n	25.1µM	n
N#CC12CCCCC1CC1CCCCC1(C#N)N2N (stereo not drawn)	n	u	n	n	u	79µM
COc1cc(C)c(CNC2CCCCC2)cc1C	n	32µM	n	n	n	n
Cc1c(Cl)cccc1NC(=O)Nc1nnc(N(C)Cc2ccccc2)s1	x	n	x	x	n	x
CCOC(=O)c1c(-c2ccc(C)cc2)csc1NC(=O)c1cc(=O)c2cc(C)c(C)cc2o1	x	n	x	x	n	x
O=c1cc(COc2ccc(Cl)cc2Cl)nc2scc(-c3ccccc3)n12	x	n	x	x	n	x
OCCn1nc2c3ccccc3nc-2n(-c2ccccc2)c1=S	n	25.1µM	u	n	n	50.1µM
Cc1nn(-c2cccc(C(F)(F)F)c2)c(Cl)c1/C=N/Nc1cccc(C(=O)O)c1	n	u	24µM	n	u	n
CCN1/C(=C/c2cc[n+](CCCS(=O)(=O)[O-])c3ccccc23)Sc2ccccc21	n	25µM	n	n	n	n
COc1ccc(CCNc2oc(COc3ccccc3Cl)nc2C#N)cc1OC	n	u	n	n	n	n
CCCn1c2c(c(=N)c3c1CCC3)CCCC2	n	12.6µM	n	n	n	n
CCCNC(=O)COCc1cc(-c2ccc(F)cc2)on1	x	n	x	x	n	x
Cc1noc(NS(=O)(=O)c2ccc(NC(=O)CC(C)C)cc2)c1C	n	n	n	n	n	n
CCCS(=O)(=O)Nc1cc(-c2cn3ccc(C)cc3n2)ccc1C	x	n	x	x	n	x
O=C(c1cnn2c1NC(c1ccco1)CC2C(F)(F)F)N1CCN(c2cccc(Cl)c2)CC1 (stereo not drawn)	n	10µM	n	n	n	n
C/C(=C\C(=O)c1ccc(C)o1)Nc1ccc(C(=O)O)cc1C	n	70.8µM	n	n	n	n
O=C(CN1C(=O)C2(SCC(=O)N2c2ccccc2)c2ccccc21)Nc1ccccc1C(F)(F)F (stereo not drawn)	x	n	x	x	n	x
O=C(COC(=O)/C=C/c1ccccc1F)Nc1nnc(-c2ccccc2)o1	n	n	n	n	n	x
CCOc1cc(CN2CCN(S(=O)(=O)c3ccc(C)cc3)CC2)ccc1OC	x	0.891µM	x	x	n	x
Cc1ccc(/C(=N/Nc2nc3ccccc3s2)C2=C(O)c3ccccc3C2=O)cc1	n	n	u	n	u	79µM
O=C(NCCc1cn[nH]c1)C1CCC(=O)N(CCc2cccc(F)c2)C1 (stereo not drawn)	n	n[0.501 µM]	3.4µM	n	u	n
NC(=O)C1(N2CCCCC2)CCN(CCCC(=O)c2ccc(F)cc2)CC1	x	n[12.7 µM]	x	x	n	n
SMILES	CCT chaperon mod	G9a inh	PLK1 PBD inh	MmCpn inh	VDR inhibitor	Sfp PPTase inh
COc1ccc(N2CC(C(=O)Nc3ccccc3C(=O)NCc3ccco3)CC2=O)cc1 (stereo not drawn)	n	n[12.7 µM]	n	n	n	n
COc1nccnc1NS(=O)(=O)c1ccc(N/C=C2\CCCCC2=O)cc1	n	50µM	n	n	n	n
O=C(Cn1nnnc1-c1ccccc1F)Nc1ccc(F)c(F)c1	x	n	x	x	n	x
Cc1cc(C)c(NC(=O)CSc2nc3nc(C)cc(C)n3n2)c(C)c1	x	n	x	x	n	x
CC(=NNS(=O)(=O)c1ccc(C)cc1)c1ccccc1	n	x	n	x	x	x
CCOC(=O)Cn1c(=O)n(C2CCCCC2)c2nc(-c3ccc(C(C)C)cc3)nc(C(N)=O)c21	x	n	x	x	n	x
